# From PMC12820563, “FoxP3 forms a head-to-head dimer in vivo and stabilizes its multimerization on adjacent microsatellites”
# Over roughly 16,000 sequences, “rpm ratio (pull-down/input)” has its median near 0.5; the highest 2% begin near 5.5. The full list was thinned out, with the highest values kept by preference.
# Biological target: T1, MBP-FoxP3dN (Mus musculus, UniProt Q99JB6 188-423)
# T1 sequence: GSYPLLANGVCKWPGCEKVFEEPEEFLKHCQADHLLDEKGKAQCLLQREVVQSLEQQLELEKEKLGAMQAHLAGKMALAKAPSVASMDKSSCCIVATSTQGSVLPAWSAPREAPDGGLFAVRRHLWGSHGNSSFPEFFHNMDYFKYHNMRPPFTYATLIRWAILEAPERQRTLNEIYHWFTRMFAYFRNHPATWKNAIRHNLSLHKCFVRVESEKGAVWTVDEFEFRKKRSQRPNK
# Assay: PD-seq (MBP pull-down with sequencing); 20 mM Tris-HCl pH 7.5, 100 mM NaCl, 1.5 mM MgCl2, 0.4 uM protein, 0.1 uM dsDNA library, 30 min, room temperature, amylose pull-down; high values mean tight binding
# Settings: protein: recombinant; tags: His6-MBP; chain copies: 2; dsDNA, one strand shown
# In short: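 A fragment of mouse FoxP3 or FoxP1 without its N-terminus, carrying a His6-MBP tag and produced in E. coli, was combined at 0.4 µM with a 0.1 µM degenerate double-stranded DNA library filled in with Klenow. The mixture sat for 30 min at room temperature in Tris pH 7.5 buffer containing NaCl and MgCl2. Protein–DNA complexes were captured on amylose resin, washed three times, and the DNA was freed with proteinase K, barcoded by PCR and sequenced on Illumina. Binding is expressed as reads-per-million enrichment of pull-down over input, with replicates pooled.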
row,Sequence,binding signal
1,GATGATTGTTCTCCCAGCTGATGAATTTTTGGGGTCGAGTAAACAAATTTTCCTAATCTTTCTGTTCAAGCGCCATCTAC,0.233 RPM ratio (pull-down/input)
2,GATGATTGTTCTCCCAGCTGATGAATTGTATTTCTCGAGTAAACAAATTTTCCTAATCTTTCTGTTCAAGCGCCATCTAC,2.06 RPM ratio (pull-down/input)
3,GATGATTGTTCTCCCAGCTGATGAATTAGCTGATTCGAGTAAACAAATTTTCCTAATCTTTCTGTTCAAGCGCCATCTAC,1.17 RPM ratio (pull-down/input)
4,GATGATTGTTCTCCCAGCTGATGAATTTGGTGTCTCGAGTAAACAAATTTTCCTAATCTTTCTGTTCAAGCGCCATCTAC,3.42 RPM ratio (pull-down/input)
5,GATGATTGTTCTCCCAGCTGATGAATTCTTGCATTCGAGTAAACAAATTTTCCTAATCTTTCTGTTCAAGCGCCATCTAC,6.02 RPM ratio (pull-down/input)
6,GATGATTGTTCTCCCAGCTGATGAATTGCTTTGCTCGAGTAAACAAATTTTCCTAATCTTTCTGTTCAAGCGCCATCTAC,1.22 RPM ratio (pull-down/input)
7,GATGATTGTTCTCCCAGCTGATGAATTCGAGTTATCGAGTAAACAAATTTTCCTAATCTTTCTGTTCAAGCGCCATCTAC,0.746 RPM ratio (pull-down/input)
8,GATGATTGTTCTCCCAGCTGATGAATTGTTGTTTTCGAGTAAACAAATTTTCCTAATCTTTCTGTTCAAGCGCCATCTAC,7.89 RPM ratio (pull-down/input)
9,GATGATTGTTCTCCCAGCTGATGAATTCGTTAGTTCGAGTAAACAAATTTTCCTAATCTTTCTGTTCAAGCGCCATCTAC,2.91 RPM ratio (pull-down/input)
10,GATGATTGTTCTCCCAGCTGATGAATTAGGGGTTTCGAGTAAACAAATTTTCCTAATCTTTCTGTTCAAGCGCCATCTAC,0.738 RPM ratio (pull-down/input)
11,GATGATTGTTCTCCCAGCTGATGAATTCGGCCATTCGAGTAAACAAATTTTCCTAATCTTTCTGTTCAAGCGCCATCTAC,3.92 RPM ratio (pull-down/input)
12,GATGATTGTTCTCCCAGCTGATGAATTAAGCGGATCGAGTAAACAAATTTTCCTAATCTTTCTGTTCAAGCGCCATCTAC,0.341 RPM ratio (pull-down/input)
13,GATGATTGTTCTCCCAGCTGATGAATTACCTGCTTCGAGTAAACAAATTTTCCTAATCTTTCTGTTCAAGCGCCATCTAC,0.326 RPM ratio (pull-down/input)
14,GATGATTGTTCTCCCAGCTGATGAATTACGCAGCTCGAGTAAACAAATTTTCCTAATCTTTCTGTTCAAGCGCCATCTAC,1.78 RPM ratio (pull-down/input)
15,GATGATTGTTCTCCCAGCTGATGAATTGTGTATATCGAGTAAACAAATTTTCCTAATCTTTCTGTTCAAGCGCCATCTAC,6.5 RPM ratio (pull-down/input)
16,GATGATTGTTCTCCCAGCTGATGAATTGTTATCCTCGAGTAAACAAATTTTCCTAATCTTTCTGTTCAAGCGCCATCTAC,2.64 RPM ratio (pull-down/input)
17,GATGATTGTTCTCCCAGCTGATGAATTACGCATTTCGAGTAAACAAATTTTCCTAATCTTTCTGTTCAAGCGCCATCTAC,6.65 RPM ratio (pull-down/input)
18,GATGATTGTTCTCCCAGCTGATGAATTTGTAGCATCGAGTAAACAAATTTTCCTAATCTTTCTGTTCAAGCGCCATCTAC,4.88 RPM ratio (pull-down/input)

row,Sequence,binding signal
1,GATGATTGTTCTCCCAGCTGATGAATTTGCTGCTTCGAGTAAACAAATTTTCCTAATCTTTCTGTTCAAGCGCCATCTAC,3.05 RPM ratio (pull-down/input)
2,GATGATTGTTCTCCCAGCTGATGAATTATGCCTATCGAGTAAACAAATTTTCCTAATCTTTCTGTTCAAGCGCCATCTAC,2.91 RPM ratio (pull-down/input)
3,GATGATTGTTCTCCCAGCTGATGAATTGATTTGTTCGAGTAAACAAATTTTCCTAATCTTTCTGTTCAAGCGCCATCTAC,3.85 RPM ratio (pull-down/input)
4,GATGATTGTTCTCCCAGCTGATGAATTGCATCCATCGAGTAAACAAATTTTCCTAATCTTTCTGTTCAAGCGCCATCTAC,5.42 RPM ratio (pull-down/input)
5,GATGATTGTTCTCCCAGCTGATGAATTTGATGTGTCGAGTAAACAAATTTTCCTAATCTTTCTGTTCAAGCGCCATCTAC,6.14 RPM ratio (pull-down/input)
6,GATGATTGTTCTCCCAGCTGATGAATTGTTTACATCGAGTAAACAAATTTTCCTAATCTTTCTGTTCAAGCGCCATCTAC,8.09 RPM ratio (pull-down/input)
7,GATGATTGTTCTCCCAGCTGATGAATTTTATTGCTCGAGTAAACAAATTTTCCTAATCTTTCTGTTCAAGCGCCATCTAC,2.06 RPM ratio (pull-down/input)
8,GATGATTGTTCTCCCAGCTGATGAATTCGTCAGGTCGAGTAAACAAATTTTCCTAATCTTTCTGTTCAAGCGCCATCTAC,0.551 RPM ratio (pull-down/input)
9,GATGATTGTTCTCCCAGCTGATGAATTTGGTGTATCGAGTAAACAAATTTTCCTAATCTTTCTGTTCAAGCGCCATCTAC,3.25 RPM ratio (pull-down/input)
10,GATGATTGTTCTCCCAGCTGATGAATTGTATCTGTCGAGTAAACAAATTTTCCTAATCTTTCTGTTCAAGCGCCATCTAC,1.2 RPM ratio (pull-down/input)
11,GATGATTGTTCTCCCAGCTGATGAATTTTGCTTATCGAGTAAACAAATTTTCCTAATCTTTCTGTTCAAGCGCCATCTAC,6.46 RPM ratio (pull-down/input)
12,GATGATTGTTCTCCCAGCTGATGAATTAGCTGCTTCGAGTAAACAAATTTTCCTAATCTTTCTGTTCAAGCGCCATCTAC,0.674 RPM ratio (pull-down/input)
13,GATGATTGTTCTCCCAGCTGATGAATTGCCATCATCGAGTAAACAAATTTTCCTAATCTTTCTGTTCAAGCGCCATCTAC,1.56 RPM ratio (pull-down/input)
14,GATGATTGTTCTCCCAGCTGATGAATTGCCGCCATCGAGTAAACAAATTTTCCTAATCTTTCTGTTCAAGCGCCATCTAC,2.97 RPM ratio (pull-down/input)
15,GATGATTGTTCTCCCAGCTGATGAATTGTGTATGTCGAGTAAACAAATTTTCCTAATCTTTCTGTTCAAGCGCCATCTAC,5.84 RPM ratio (pull-down/input)
16,GATGATTGTTCTCCCAGCTGATGAATTGATCTTGTCGAGTAAACAAATTTTCCTAATCTTTCTGTTCAAGCGCCATCTAC,0.293 RPM ratio (pull-down/input)
17,GATGATTGTTCTCCCAGCTGATGAATTGTTCGCCTCGAGTAAACAAATTTTCCTAATCTTTCTGTTCAAGCGCCATCTAC,0.653 RPM ratio (pull-down/input)
18,GATGATTGTTCTCCCAGCTGATGAATTTTGTGATTCGAGTAAACAAATTTTCCTAATCTTTCTGTTCAAGCGCCATCTAC,5.26 RPM ratio (pull-down/input)
